Efflux pump inh = inhibitors of Candida antifungal efflux pumps expressed in yeast. S. cerevisiae Candida pump triplex, Nile Red efflux. 0.44% of 330,000 active. inhibition, % at 10 µM;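 active = plate passing quality check with inhibition over a set limit, or well fluorescence over plate mean plus 4 SD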;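 note: Nile Red retained in pooled yeast measured as flow cytometry median fluorescence; 0% = buffer negative control and 100% = Enniatin B positive control; higher means more Nile Red kept so more efflux inhibition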
ALR H2O2 inh = human ALR oxidase inhibition via reduced H2O2; P55789; purified ALR, DTT oxidation, H2O2 HRP-luminol luminescence; AID 485317; inhibition, % (concentration not given with the values); 3.8% of 290,000 active;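 active = mean replicate inhibition above about 79%, with every replicate also reaching it, limit read from the data; inconclusive = only one of the two criteria met; inactive = mean below limit and not every replicate reaching it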
Target sequence (P55789 whole entry, looked up): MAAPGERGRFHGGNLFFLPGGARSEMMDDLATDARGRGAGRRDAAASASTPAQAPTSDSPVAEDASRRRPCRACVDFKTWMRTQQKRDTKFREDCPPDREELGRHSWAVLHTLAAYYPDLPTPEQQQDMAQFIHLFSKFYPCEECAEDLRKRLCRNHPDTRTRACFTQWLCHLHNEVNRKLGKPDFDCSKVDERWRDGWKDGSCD
eIF4H inh = inhibitors of RNA binding by human eIF4H | 0.94% of 290,000 active | Q15056 | inhibition, % at 35 µM | eIF4H fluorescence polarization binding assay;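 note: calls also rest on retests at 20 µM and on dose response follow-up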
PABP1 MLLE inh = blocks PAM2 peptide binding to the PABP1 MLLE domain; P11940; GST-MLLE / FITC-PAM2 fluorescence polarization; inhibition, % at 20 µM; 0.36% of 360,000 active; AID 588489; in the data active = inhibition above about 35%, passing the limit was not always enough;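 note: plate controls were DMSO wells with GST-MLLE for no effect and wells lacking GST-MLLE protein for full effect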
PABP FP inh = PABP-poly(A) binding inhibition. P11940. PABP-poly(A) RNA binding, fluorescence polarization. inhibition, % at 35 µM. 1% of 290,000 active. AID 2014;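 note: calls also rest on retests at 20 µM and on dose response follow-up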
UBC9 SUMO inh = inhibitors of human SUMOylation (UBC9). P63279. 0.36% of 290,000 active. HTRF SUMOylation assay, SAE1/SAE2 + UBC9, in vitro. inhibition, % at 35 µM; in the data active = inhibition above about 50%, passing the limit was not always enough; inconclusive = no clear call, values can overlap the other calls
Target sequence (P63279 whole entry, looked up): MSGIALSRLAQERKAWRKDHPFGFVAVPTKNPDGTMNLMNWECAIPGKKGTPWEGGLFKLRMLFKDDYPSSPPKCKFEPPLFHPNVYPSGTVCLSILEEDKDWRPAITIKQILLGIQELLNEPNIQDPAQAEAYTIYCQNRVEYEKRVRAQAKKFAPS
Active calls of the source: *; ? = inconclusive; . = not tested or not shown. Shown are actives, neighbours in structure and some others; about 4.7% of the full set was active somewhere. Unless noted, the rule behind the calls is not given here.

SMILES	Efflux pump inh	ALR H2O2 inh	eIF4H inh	PABP1 MLLE inh	PABP FP inh	UBC9 SUMO inh
Cc1ccc(S(=O)(=O)N2C(=O)[C@@H]3Cc4ccccc4CN3C2=O)cc1	.	.	-3	-1	2	5
CCC(=O)N1CCN=C1SCc1ccc(Cl)cc1	0	98*	0	17	-3	1
Fc1ccc2c(c1)/C(=N/Nc1ccccn1)CCS2	0	99*	?	0	?	-10
O=C(O)/C=C\C(=O)Nc1ccccc1C#Cc1ccc(Br)cc1	0	98*	18	-4	-7	12
CCOC(=O)c1sc(=S)n(CC)c1N	0	99*	0	8	5	11
S=c1[nH]nc2ccc3ccccc3n12	.	.	.	1	.	.
COc1ccc(CNc2ccc(C)c(C)c2)c(OC)c1OC	0	66	8	-8	-3	-28
COCc1ccc(C(=O)N2CCCC(Nc3ccc(C(C)C)cc3)C2)s1 (configuration not stated)	0	93*	-6	8	-14	-10
COC(=O)CCCC1=CC2=CC(=O)C(C)(OC(=O)c3cccs3)C(=O)C2=CN1C1CCCC1 (configuration not stated)	0	-31	12	4	32	28
O=C(Nc1nc(-c2ccccn2)cs1)c1ccc(Cl)s1	0	87*	5	0	-5	-75
COC(=O)c1ccc(NC(=O)CCCN2C(=O)NC(C)(C)C2=O)cc1	.	.	.	2	.	.
Cc1ccc(S(=O)(=O)/C(C#N)=C/c2c(N3CCN(C)CC3)nc3ccccn3c2=O)cc1	0	-7	13	-4	1	13
O=c1[nH]c(C(F)(F)F)nc2ccc3ccccc3c12	0	-2	-10	5	9	10
CS(=O)(=O)Nc1ccccc1-c1ccc2nccn2c1	.	.	.	-19	.	.
COc1cc(/C=N/Nc2nc(=O)[nH]nc2C)ccc1O	0	100*	2	-14	-12	4
CN(C(=O)c1cccc(COc2ccc(Cl)cc2Cl)c1)c1ccccc1	0	-38	-9	-2	102*	-14
COc1ccc(-c2cn3c(C)c(C(=O)N4CCCc5ccccc54)sc3n2)cc1	0	-1	.	7	.	.
CCOC(=O)c1c(-c2ccccc2)oc2ccc(OC(C)C(=O)O)cc12 (configuration not stated)	0	.	-14	0	4	55*
CCC(C)N1CC(O)=C(c2nc3ccccc3[nH]2)C1=N (configuration not stated)	0	82*	-5	-1	-2	-10
N#C/C(=C\c1ccc(-c2ccccc2)o1)C(=O)Nn1cnnc1	0	98*	47	2	42	6
CCS(=O)(=O)NC(C)C(c1cccs1)N1CCN(c2ccc(OC)cc2)CC1 (configuration not stated)	0	99*	5	-7	-4	3
Nc1nc(-c2ccc3c(c2)CCCC3)cs1	0	99*	6	26	-8	-2
Nc1nc(SCc2ccc(F)cc2)ns1	0	98*	3	22	-3	-1
O=C(c1nnsc1S(=O)c1ccc(Cl)cc1)N1CCOCC1 (configuration not stated)	.	.	0	31	22	8
O=C(Nc1ccc2nn(-c3ccccc3)nc2c1)c1ccco1	0	-1	5	1	1	30
SMILES	Efflux pump inh	ALR H2O2 inh	eIF4H inh	PABP1 MLLE inh	PABP FP inh	UBC9 SUMO inh
CN(C)C(=O)c1cn(-c2ccc(Cl)cc2)c(=O)c2ccccc12	0	-25	2	-11	2	-3
CC(=O)Nc1ccc(SC(C)C(=O)NC(N)=O)cc1 (configuration not stated)	0	99*	16	29	14	12
COc1ccc(-c2coc3c(C(=O)NCc4cccs4)cccc23)c(C)c1	.	.	.	-3	.	.
O=C(CCN1CCOCC1)NNC(=S)NC(=O)c1ccc(Br)cc1	0	99*	40	17	8	-14
Cn1c(=S)ccc2ccccc21	0	-5	-18	25	-1	10
Cc1ccc(N2C(=O)/C(=C/c3ccco3)SC2=S)cc1	0	6	84	12	4	14
Cc1ccc(C(=O)n2nnc3ccccc32)cc1	0	15	.	.	.	.
CC(=O)c1ccc(NC(=O)C2Cc3ccccc3CN2C(=O)c2ccccc2)cc1 (configuration not stated)	0	23	2	-7	-1	7
Cc1cccc(C(=O)NNC2=C(C(=O)C(F)(F)F)CCC2)c1O	0	97*	0	2	12	5
O=S(=O)(c1ccccc1)n1c(C(O)c2ccccn2)cc2ccccc21 (configuration not stated)	0	-3	7	-6	-3	1
Oc1c(Cl)cc(Cl)cc1CNc1ccccn1	.	.	-2	-1	15	0
COc1cc(OC)c2c(c1)OC(c1ccc(OC)c(OC)c1)C(O)C2=O (configuration not stated)	0	.	1	-2	-7	6
CC1Cc2ccccc2N1CC(=O)Nc1cccc(S(N)(=O)=O)c1 (configuration not stated)	0	-8	2	3	-10	6
Cc1ccc(N(C)C(=O)N2CCN(S(=O)(=O)c3c(C)cc(C)cc3C)CC2)cc1	0	0	1	-2	-5	-1
CC(C)COn1c(=S)[nH]c2ccccc2c1=O	0	97*	3	35	4	-6
CC(=O)NCCNC(=O)C1(C)Cc2c(-c3ccc(NC(C)=O)cc3)ccnc2O1 (configuration not stated)	.	.	.	-8	.	.
Oc1ccc(Cl)cc1CNc1cnc2ccccc2c1	0	27	-5	2	-4	1
CN(CCOc1ccc(Cl)cc1)C(=O)c1cccc(S(=O)(=O)N2CCN(c3ccccc3)CC2)c1	.	.	.	-4	.	.
COc1ccc(OC)c(-c2nnc(SCC(=O)N3CCCC3)o2)c1	0	-16	4	-119	8	-6
Cc1ccc(CCNC(=O)c2cc(C)nn2-c2ccccc2)cc1	0	.	-5	-2	8	12
Cc1ccccc1CS(=O)(=O)c1ccc(C(=O)N2CCC(C)CC2)cc1[N+](=O)[O-]	0	97*	9	7	1	0
Cc1ccc2nc3n(c(=O)c2c1)-c1cc2ccccc2cc1C(=O)NC3CC(C)C (configuration not stated)	.	.	.	11	.	.
